The list is not random: actives were taken first. Their share in the collection is about 1.4%.
Bcl-xL primary = inhibitors of human Bcl-xL, primary screen, biochemical, fluorescence polarization, HTS; GST-Bcl-xL / FITC-Bim BH3 peptide fluorescence polarization; inhibition, % at 10.9 µM; 320,000 compounds, 0.7% hits; AID 2129, 2009;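 active means inhibition above the mean of all tested compounds plus 3 SD, cutoff set per campaign, cut at about 30% in these data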;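 further: 0% = DMSO wells and 100% = unlabeled Bim-BH3 peptide competitor; inhibitors lower millipolarization by displacing the labeled peptide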
Target sequence (Q07817 whole entry, looked up): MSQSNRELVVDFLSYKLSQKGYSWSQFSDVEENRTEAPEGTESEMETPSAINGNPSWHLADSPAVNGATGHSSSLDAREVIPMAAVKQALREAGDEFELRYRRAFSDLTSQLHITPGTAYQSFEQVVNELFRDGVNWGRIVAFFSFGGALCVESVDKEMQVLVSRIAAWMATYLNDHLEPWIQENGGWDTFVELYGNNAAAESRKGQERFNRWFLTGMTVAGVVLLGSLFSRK
EBV gp42 inh = Epstein-Barr virus gp42 inhibitors, primary screen, biochemical, uHTS, fluorescence polarization. Fluorescence polarization binding assay, mP read-out. 220,000 compounds, 0.42% hits. Glycoprotein 42 (Epstein-Barr virus (strain AG876)), Q1HVG2. inhibition, % (tested at 21.74 µM); in the data active means inhibition above about 50%
Target sequence (Q1HVG2 whole entry, looked up): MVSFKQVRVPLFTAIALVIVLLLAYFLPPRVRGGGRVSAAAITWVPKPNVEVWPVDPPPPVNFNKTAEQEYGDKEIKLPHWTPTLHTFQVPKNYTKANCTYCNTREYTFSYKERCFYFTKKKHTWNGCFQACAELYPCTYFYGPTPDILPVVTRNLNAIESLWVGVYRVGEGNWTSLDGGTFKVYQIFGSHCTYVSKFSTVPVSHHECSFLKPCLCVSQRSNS
GLD-1 RNA inh = GLD-1/TGE RNA complex disruptors, primary screen, biochemical, fluorescence polarization | Female germline-specific tumor suppressor gld-1 (Caenorhabditis elegans), Q17339 | purified GLD-1 + fluorescein TGE RNA | inhibition, % at 5.96 µM | 320,000 compounds, 0.44% hits | AID 2280, 2010;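 active means percent inhibition above a per-plate cutoff, the plate mean of test compounds plus 3 SD, cut at about 30% in these data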;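 further: 0% = DMSO wells with GLD-1 and probe and 100% = wells lacking GLD-1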
eLon inh = inhibitors of E. coli Lon protease, primary screen, biochemical, fluorescence polarization; 360,000 compounds, 0.42% hits; P0A9M0; purified E. coli Lon protease; AID 602123, 2011; inhibition, % at 7.94 µM; in the data active means inhibition above about 13%, passing the limit was not always enough;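 further: 0% = enzyme with probe and DMSO and 100% = no enzyme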
MEX-5 binding = MEX-5 zinc finger RNA-binding disruptors – biochemical, C. elegans, fluorescence polarization, MLPCN library, primary screen; AID 1832, 2009; activity score (negative = inhibition of binding), % at 10 µM; 300,000 compounds, 0.38% hits; Zinc finger protein mex-5 (Caenorhabditis elegans), Q9XUB2; MEX-5/FITC-TCR2 RNA binding; hits give low values;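 active means inhibition past about -25% in most replicates, and total fluorescence under double the plate's negative control median, limit read from the data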;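 further: 0% = DMSO and -100% = 5 µM competing unlabeled TCR2 RNA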
MCL1 BIM primary = inhibitors of MCL1 binding to BIM-BH3, primary screen, biochemical, fluorescence polarization; GST-MCL1 / FITC-Bim-BH3 fluorescence polarization; Induced myeloid leukemia cell differentiation protein Mcl-1 (Homo sapiens), Q07820; 320,000 compounds, 0.68% hits; inhibition, % at 10.9 µM;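 active means inhibition above the mean inhibition of all tested compounds plus 3 SD, set per campaign, cut at about 40% in these data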;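 further: 0% = DMSO wells and 100% = unlabeled Bim-BH3 peptide control; higher means more loss of mP so more displacement of Bim peptide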
GLD-1 TGE cf = GLD-1/TGE RNA binding inhibitors, retest, confirmation, biochemical, fluorescence polarization, triplicate; shares compounds with GLD-1 RNA inh; GLD-1/FL-TGE RNA fluorescence polarization; inhibition, % at 5.96 µM; 550 compounds, 10% hits;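 active means average inhibition across triplicates above the hit cutoff set in the primary screen, cut at about 32% in these data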;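 further: 0% = GLD-1 with RNA probe and DMSO and 100% = wells lacking GLD-1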
eLon confirm = E. coli Lon protease inhibitor retest, confirmation, biochemical, fluorescence polarization. inhibition, % at 7.94 µM. shares compounds with eLon inh. 1,400 compounds, 31% hits. purified E. coli Lon. AID 602230, 2012; in the data active means inhibition above about 16%;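 further: 0% = enzyme with probe and DMSO and 100% = no enzyme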
An asterisk follows results filed as active; · = not tested or not shown; + = active, no number.

SMILES	Bcl-xL primary	EBV gp42 inh	GLD-1 RNA inh	eLon inh	MEX-5 binding	MCL1 BIM primary	GLD-1 TGE cf	eLon confirm
COCCN(CCOC)S(=O)(=O)c1ccc(NC(=O)c2cnccn2)cc1	-3.7	·	9.3	-1.6	-0.5	0.7	·	·
O=C(CN1C(=O)C2CC=C(Cl)CC2C1=O)NCc1ccccc1 (stereo not given)	41.5*	19.9	41.9*	34.3*	-26.8*	42.1*	32.9*	38.4*
COc1ccc(Cc2noc(CN3CCCN(C4Cc5ccccc5C4)CC3)n2)cc1OC	7.1	6.1	4.0	-4.5	-0.4	2.9	·	·
COC(=O)CP(=O)(c1ccccc1)c1ccccc1	32.0*	-9.9	39.5*	-6.3	0.4	37.4	-0.8	·
CSCCC(NC(=O)c1ccc(Cl)c([N+](=O)[O-])c1)C(=O)N1CCN(C/C=C/c2ccccc2)CC1 (stereo not given)	4.3	·	0.5	7.1	-6.2	1.6	·	·
CC(C)CCC(=O)N1CCC(N2CCC(C(=O)NCc3ccccn3)CC2)CC1	16.3	·	6.0	-6.4	-5.3	6.7	·	·
CCCC(=O)Nc1ccc2c(c1)c1ccccc1n2CC	2.4	-5.6	2.2	-3.5	·	-1.8	·	·
N#Cc1cccc(NC(=O)CSc2ccccc2)c1	3.4	-1.7	8.6	-6.5	0.9	10.9	·	·
Cc1cc(C)c2c(N)c(C(=O)c3ccc(Cl)cc3)sc2n1	-5.0	-17.5	-1.6	3.6	0.7	-11.2	·	·
COC(=O)CN1C(=O)N/C(=C/c2ccc(C)o2)C1=O	29.0	-11.6	62.9*	12.3	-6.0	26.0	-7.8	·
CCOC(=O)C1=C(O)c2ccccc2C(=O)/C1=C\c1ccc(C)cc1	37.3*	-0.7	57.4*	-9.9	·	42.9*	-5.6	·
O=c1oc2cc(O)ccc2cc1S(=O)(=O)c1ccccc1	27.2	·	40.4*	18.7*	-0.1	30.3	11.6	43.0*
CC(C)C[C@@H](CO)N1CCN(Cc2cccnc2)CCC1=O	-2.2	·	5.5	6.9	0.9	-4.6	·	·
CCCCC1=CC2=C(c3ccco3)C(=O)C(C)(OC(=O)c3ccc(OC)cc3)C(=O)C2=CN1C1CC1 (stereo not given)	41.2*	3.8	32.4*	55.8*	-58.9*	40.0*	12.2	7.8
C[C@@H]1CN([C@H](C)CO)C(=O)CCCn2cc(nn2)CO[C@H]1CN(C)C(=O)Nc1ccc(-c2cccs2)cc1	·	·	·	0.2	·	·	·	·
O=C(Cn1nc2n(c1=O)-c1ccccc1SC2)N/N=C/c1cccs1	5.5	5.3	8.4	1.8	0.0	-0.8	·	·
C=CCc1cccc(/C=N/n2c(C)nnc2C)c1O	24.0	30.2	30.9*	-7.4	-22.0	29.4	34.7*	·
Fc1ccccc1C(c1nnnn1Cc1ccc2c(c1)OCO2)N1CCN(Cc2ccco2)CC1 (stereo not given)	2.5	-12.6	0.7	15.8*	-2.5	-2.8	·	-3.3
CC(C)S(=O)(=O)c1cnc(-c2cccnc2)nc1N	4.2	-13.5	2.9	-2.9	-5.2	-0.8	·	·
CC(=O)N1CCN(C2=Nc3cccc4cccc2c34)CC1	36.9*	27.9	43.3*	18.0*	-20.6	35.6	38.2*	22.6*
COc1cccc(C(=O)NN2CC(O)=C(c3nc4ccccc4s3)C2=N)c1	-0.3	-8.9	30.8*	-7.5	-1.0	0.8	-6.5	·
O=c1[nH]c2cc3ccccc3cc2nc1C(F)(F)F	13.9	27.7	57.9*	25.7*	-10.5	14.1	59.6*	37.4*
Oc1ccc2c(c1)OCC1(O)Cc3cc(O)c(O)cc3C21 (stereo not given)	·	·	·	+	·	·	·	+
O=C1c2ccccc2C(=O)c2c(O)c(O)cc(O)c21	·	·	69.5*	+	·	·	42.8*	+
